Here are results for 13 compounds from PubChem BioAssay (Tox21).

SMILES strings stand for the structures. Inconclusive results are not listed. A number with no mark means an inactive call. Activity calls are given as the source filed them. Unless noted, the call rests on the fitted dose curve; in most records, active means well fitted curve in the direction sought with a large enough effect in the repeat runs; inconclusive means weak or mixed curves; inactive means no such curve, though single readings can be large; an effect the other way counts as inactive or inconclusive.

Assay [1] deals with Retinoic acid receptor RXR-alpha (Homo sapiens) (UniProt P19793). In words: qHTS assay to identify small molecule agonists of the RXR signaling pathway (AID 1159527; calls by dose curve; further: nearly all actives have a fitted effect of over 35% in size; further: potency means the concentration at half of the fitted maximal effect). The essentials:
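Beta-lactamase reporter assay, agonist format. Engineered HEK 293T line, charcoal-stripped FBS at 2%, overnight (16 hr) exposure, fluorescence at 460 and 530 nm after 405 nm excitation.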
(qHTS replaces the single test concentration by a dilution series.)

Assay [2] is described as follows: qHTS assay to identify small molecule agonists of the RXR signaling pathway - cell viability counter screen (AID 1159529).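 Further: HEK 293T cells carrying an RXR-alpha UAS beta-lactamase reporter; series mostly up to about 77 µM; nearly all actives have a fitted effect of over 50% in size.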 In short, it runs like this:
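Same-well viability check after the LiveBLAzer FRET read: CellTiter-Glo added, luminescence measured after 30 min at room temperature. Reporter HEK 293T cells had been treated with compounds for 16 hr following a 5 hr preincubation.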

Assay [3] can be described thus: qHTS assay to identify small molecule antagonists of the retinoid acid receptor (RAR) signaling pathway - cell viability counter screen (AID 1159551). Further: nearly all actives have a fitted effect of over 35% in size. The essentials:
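Measured by luminescent ATP detection, viability reflects C3RL4 cells treated 6 h at 37 C with test chemicals in the presence of 1 uM (final) retinol.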

Assay [4] can be described thus: qHTS assay to identify small molecule antagonists of the retinoic acid receptor (RAR) signaling pathway (AID 1159552; further: nearly all actives have a fitted effect of over 50% in size). In short, it runs like this: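 Readout: luciferase luminescence, 30 min post-reagent at RT. Setup: C3RL4 RARE reporter cells, compounds plus retinol 1 uM final, 6 hr incubation at 37 C and 5% CO2.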
Assay [5] is described as follows: qHTS assay to identify small molecule agonists of the retinoic acid receptor (RAR) signaling pathway (AID 1159553). The essentials:
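6 hr compound exposure (DMSO vehicle) of overnight-plated C3RL4 RARE-luc cells at 37 C; luminescence quantified after 30 min RT with luciferase reagent.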

Assay [6] can be described thus: qHTS assay to identify small molecule antagonists of the estrogen related receptor (ERR) signaling pathway from Tox21 library - cell viability counter screen (AID 1224834). Further: nearly all actives have a fitted effect of over 30% in size. The essentials: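 Seeded ERR cells were rested 6 h at 37 C/5% CO2 before compounds, positive and negative controls or DMSO were added. Incubation continued for 17.5 h, and viability was then quantified by CellTiter-Fluor fluorescence.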

A short description of assay [7]: qHTS assay to identify small molecule agonists of the constitutive androstane receptor (CAR) signaling pathway - cell viability counter screen (AID 1224836). Further: series mostly up to about 92 µM; nearly all actives have a fitted effect of over 45% in size. In short, it runs like this: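 Compound titrations (15 concentrations) went onto HepG2-CYP2B6-hCAR cells 4 h after seeding, alongside PK11195 at a final 0.75 uM; a 23 h, 37 C/5% CO2 incubation preceded CellTiter-Fluor viability measurement.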

Assay [8] is described as follows: qHTS assay to identify small molecule antagonists of the constitutive androstane receptor (CAR) signaling pathway - cell viability counter screen (AID 1224837). Further: series mostly up to about 92 µM; nearly all actives have a fitted effect of over 45% in size. The essentials: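 To flag cytotoxic false antagonists, HepG2 hCAR/CYP2B6-2.2kb cells were treated 23 hr with 15-concentration compound series and 50 nM CITCO at 37 C/5% CO2; CellTiter-Fluor fluorescence was the measured end point.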

For assay [9], the target named is Nuclear receptor subfamily 1 group I member 3 (Homo sapiens) (UniProt Q14994). In words: qHTS assay to identify small molecule antagonists of the constitutive androstane receptor (CAR) signaling pathway (AID 1224838).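 Further: HepG2 cells stably expressing hCAR with CYP2B6 luciferase reporter stimulated by CITCO; nearly all actives have a fitted effect of over 40% in size.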 The essentials: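 Human hepatoma HepG2 cells expressing hCAR and a CYP2B6 promoter (2.2 kb) luciferase construct; compound titration (15 points) with 50 nM CITCO final, 24 h at 37 C/5% CO2; luminescence via ONE-Glo after 30 min at room temperature.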
Nuclear receptor subfamily 1 group I member 3 (Homo sapiens), sequence (Q14994 whole entry, looked up): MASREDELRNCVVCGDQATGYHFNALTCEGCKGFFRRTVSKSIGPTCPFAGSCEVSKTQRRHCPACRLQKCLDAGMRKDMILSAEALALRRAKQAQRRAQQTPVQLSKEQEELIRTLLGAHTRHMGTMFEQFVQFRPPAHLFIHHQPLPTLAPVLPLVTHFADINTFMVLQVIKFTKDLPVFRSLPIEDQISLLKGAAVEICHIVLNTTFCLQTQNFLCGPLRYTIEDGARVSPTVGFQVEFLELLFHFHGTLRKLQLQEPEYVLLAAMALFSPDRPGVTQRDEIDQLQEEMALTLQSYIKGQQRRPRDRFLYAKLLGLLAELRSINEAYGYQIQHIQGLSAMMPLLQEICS

The target is the same in assay [10]. The assay can be described thus: qHTS assay to identify small molecule agonists of the constitutive androstane receptor (CAR) signaling pathway (AID 1224839).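 Further: HepG2 cells stably carrying human CAR and a CYP2B6 luciferase reporter; series mostly up to about 92 µM; nearly all actives have a fitted effect of over 15% in size.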 The essentials:
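In this screen, CAR-driven CYP2B6 promoter activity is measured by luminescence in HepG2-CYP2B6-hCAR cells after 24 h with test compounds and 0.75 uM PK11195 (final concentration).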

Assay [11] in a line: qHTS assay to identify small molecule antagonists of the estrogen related receptor signaling pathway with the pleiotropic PPARgamma coactivator (PGC) from Tox21 10K library - cell viability counter screen (AID 1224840; active means well fitted cell-killing curve with a large enough effect in the repeat runs, not every such curve was filed as active; further: nearly all actives have a fitted effect of over 40% in size). In short, it runs like this: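 Seeded PGC/ERR cells (2,000/well, 6 h, 37 C/5% CO2) get compound by pin tool; 17.5 h incubation at 37 C; CellTiter-Fluor added, 30 min, fluorescence measured.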

Assay [12] has as its target Thyrotropin receptor (Homo sapiens) (UniProt P16473). The assay can be described thus: qHTS assay to identify small molecule agonists of the thyroid stimulating hormone receptor (TSHR) signaling pathway (AID 1224843; calls by dose curve; further: nearly all actives have a fitted effect of over 45% in size). In short, it runs like this: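 HEK293/TSHR, 800 cells/well; cpd 30 min RT; add cAMP-d2 + anti-cAMP-cryptate, 1 h RT; fluorescence read on plate reader. 15-pt titration, n=3.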

Assay [13] in a line: qHTS assay to identify small molecule agonists of the hypoxia (HIF-1) signaling pathway - cell viability counter screen (AID 1224844; calls by dose curve; further: nearly all actives have a fitted effect of over 50% in size). In short, it runs like this:
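HRE-bla ME-180; 0.5% dFBS; cpd 17 h, 37C, 5% CO2; CellTiter-Glo lum., 30 min RT, post-FRET read, same wells.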

Assay [14] in a line: qHTS assay to identify small molecule agonists of H2AX (AID 1224845; active means well fitted activation curve with a large enough effect in the signal ratio in the repeat runs, not every such curve was filed as active; the % refers to the signal ratio). In short, it runs like this:
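Wild-type CHO-K1 cells, plated overnight, exposed 3hr at 37C to 15 concentrations (0.76% DMSO final). Lysed, then HTRF anti-pH2AX (S139) cryptate and anti-H2AX-d2 antibodies, 24 hr room temperature; 665/620 nm emission read.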

A short description of assay [15]: qHTS assay to identify small molecule agonists of the hypoxia (HIF-1) signaling pathway (AID 1224846; active means well fitted activation curve with a large enough effect in the signal ratio in the repeat runs, not every such curve was filed as active; the % refers to the signal ratio). The essentials:
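Reporter induction in HRE-bla ME-180 cells is taken as agonism: cells sit 5 hrs after plating, receive compounds or DMSO only, incubate 17 hrs at 37C under 5% CO2, and are loaded with CCF4-AM for beta-lactamase FRET measurement.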

Assay [16] is described as follows: qHTS assay to identify small molecule agonists of H2AX - cell viability counter screen (AID 1224847; calls by dose curve; further: top concentration of the series differs between compounds; nearly all actives have a fitted effect of over 30% in size). The essentials:
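Read-out: CellTiter-Glo luminescence, 30 min RT. Cells: wild-type CHO-K1, 1000/well, 10% FBS, plated overnight at 37C. Treatment: 15 concentrations, 3 hr, 37C, 0.76% DMSO.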

Assay [17] addresses Luciferin 4-monooxygenase (Photinus pyralis) (UniProt P08659). The assay can be described thus: qHTS assay to identify small molecule inhibitors of firefly luciferase (AID 1224835). Further: series mostly up to about 120 µM; nearly all actives have a fitted effect of over 25% in size. In short, it runs like this:
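Biochemical qHTS: compounds run as interplate titrations against purified firefly enzyme, with D-luciferin and ATP each at its KM concentration. Light output recorded by CCD imaging.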

A short description of assay [18]: qHTS assay to identify small molecule antagonists of the estrogen related receptor signaling pathway with the pleiotropic PPARgamma coactivator (PGC) from Tox21 10K library (AID 1224841; call rule not given here; further: series mostly up to about 92 µM; actives are mostly falling curves and most rising ones were filed inactive; nearly all actives have a fitted effect of over 50% in size). In short, it runs like this:
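Test chemicals dissolved in DMSO were applied to pre-incubated (6 h) PGC/ERR cells at 2,000 cells/well for an 18 h, 37 C treatment; reporter luminescence was then read using One-Glo.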

The nature of assay [19]: qHTS assay to identify small molecule agonists of the estrogen related receptor signaling pathway with the pleiotropic PPARgamma coactivator (PGC) from Tox21 10K library (AID 1224842). Further: nearly all actives have a fitted effect of over 15% in size. In short, it runs like this: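 PGC/ERR reporter cell line, 2,000 cells per well, incubated 6 h at 37 C before 23 nL compound in DMSO was added. After 18 h at 37 C, One-Glo luminescence read following 30 min at room temperature.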

Assay [20] is described as follows: qHTS assay to identify small molecule antagonists of the estrogen related receptor (ERR) signaling pathway from Tox21 library (AID 1224848). Further: nearly all actives have a fitted effect of over 50% in size. The essentials: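 Compounds dissolved in DMSO are pin-transferred onto ERR reporter cells (2,000 per well) that have settled for 6 h at 37 C. Plates then incubate 18 h at 37 C before ONE-Glo luciferase reagent and a luminescence read 30 min later.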
On the % scale 0 is the no-effect control and ±100 the full control effect.

Thyrotropin receptor (Homo sapiens), sequence (P16473 whole entry, looked up): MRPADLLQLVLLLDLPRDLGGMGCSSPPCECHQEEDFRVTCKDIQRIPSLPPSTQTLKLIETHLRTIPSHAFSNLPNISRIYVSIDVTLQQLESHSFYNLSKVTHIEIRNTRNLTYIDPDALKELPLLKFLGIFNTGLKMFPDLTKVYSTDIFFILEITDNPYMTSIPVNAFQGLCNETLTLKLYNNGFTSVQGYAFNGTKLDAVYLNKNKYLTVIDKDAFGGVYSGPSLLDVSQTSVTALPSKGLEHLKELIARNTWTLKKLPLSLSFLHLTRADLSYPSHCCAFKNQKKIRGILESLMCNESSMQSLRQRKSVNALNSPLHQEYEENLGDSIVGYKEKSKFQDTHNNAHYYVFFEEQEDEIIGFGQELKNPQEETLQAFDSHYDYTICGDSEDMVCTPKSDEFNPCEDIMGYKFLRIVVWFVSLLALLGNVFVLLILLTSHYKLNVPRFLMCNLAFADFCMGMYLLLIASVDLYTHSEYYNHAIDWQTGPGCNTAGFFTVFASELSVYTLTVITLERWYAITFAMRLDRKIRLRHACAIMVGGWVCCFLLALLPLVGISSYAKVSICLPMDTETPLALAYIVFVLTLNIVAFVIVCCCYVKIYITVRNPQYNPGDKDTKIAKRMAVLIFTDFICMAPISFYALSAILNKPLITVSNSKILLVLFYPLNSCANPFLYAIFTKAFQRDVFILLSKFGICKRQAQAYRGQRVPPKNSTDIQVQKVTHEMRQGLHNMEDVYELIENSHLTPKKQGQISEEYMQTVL
Retinoic acid receptor RXR-alpha (Homo sapiens), sequence (P19793 whole entry, looked up): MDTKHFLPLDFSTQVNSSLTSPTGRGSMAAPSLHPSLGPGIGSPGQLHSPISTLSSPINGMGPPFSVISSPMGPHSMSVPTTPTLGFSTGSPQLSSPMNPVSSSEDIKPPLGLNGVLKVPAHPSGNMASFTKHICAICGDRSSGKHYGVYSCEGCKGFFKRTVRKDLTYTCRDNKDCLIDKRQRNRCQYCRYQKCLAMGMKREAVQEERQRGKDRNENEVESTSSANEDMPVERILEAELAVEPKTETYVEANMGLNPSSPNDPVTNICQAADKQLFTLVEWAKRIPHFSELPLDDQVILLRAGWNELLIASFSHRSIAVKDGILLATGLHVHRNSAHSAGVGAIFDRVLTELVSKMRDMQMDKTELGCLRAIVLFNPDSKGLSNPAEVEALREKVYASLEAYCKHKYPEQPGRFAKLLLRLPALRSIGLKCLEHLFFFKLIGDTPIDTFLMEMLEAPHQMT
Luciferin 4-monooxygenase (Photinus pyralis), sequence (P08659 whole entry, looked up): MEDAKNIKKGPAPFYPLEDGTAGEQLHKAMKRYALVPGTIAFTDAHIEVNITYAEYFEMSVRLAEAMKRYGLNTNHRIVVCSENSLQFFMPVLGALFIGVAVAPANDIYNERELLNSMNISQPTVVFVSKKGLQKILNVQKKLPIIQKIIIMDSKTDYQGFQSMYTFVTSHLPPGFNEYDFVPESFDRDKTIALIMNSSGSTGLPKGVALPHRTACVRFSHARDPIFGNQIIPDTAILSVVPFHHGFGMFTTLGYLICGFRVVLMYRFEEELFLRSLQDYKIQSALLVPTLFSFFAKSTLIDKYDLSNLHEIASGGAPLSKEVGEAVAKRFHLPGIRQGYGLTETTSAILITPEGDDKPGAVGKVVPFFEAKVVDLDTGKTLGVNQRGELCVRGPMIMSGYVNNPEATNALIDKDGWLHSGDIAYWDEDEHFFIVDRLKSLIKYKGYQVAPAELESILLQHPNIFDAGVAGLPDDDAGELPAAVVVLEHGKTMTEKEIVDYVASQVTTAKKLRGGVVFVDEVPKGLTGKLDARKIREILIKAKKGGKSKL

In the case of `CC(O)COC(C)(C)C` (centres undefined), the Potency entry in assay [1], in assay [5], in assay [9] and in [10] was “inactive” throughout. In addition, the result in assay [2], in assay [3], in assay [4], in assay [6], in assay [7] and in assay [8] was inactive. The compound was classed as inactive in assay [11], in [12], in assay [13], in assay [14], in assay [15] and in [16].
`CC(=O)O[Si](C)(OC(C)=O)OC(C)=O`: the Potency entry in [1], in assay [17], in assay [9] and in [10] was “inactive” throughout. Further, the compound was called inactive in assay [2], in assay [3], in assay [4], in [6], in assay [7] and in assay [8]. The compound was called inactive in [11], in [12], in [13], in [14], in [15] and in assay [16].
On to `C[Si]1(C)O[Si](C)(C)O[Si](C)(C)O[Si](C)(C)O[Si](C)(C)O1`, for which the Potency entry in [1], in assay [17], in [9] and in assay [10] was “inactive” throughout. Moreover, the call in [2], in assay [3], in assay [4], in assay [6], in [7] and in assay [8] was inactive. The outcome in assay [11], in assay [12], in [13], in [14], in [15] and in assay [16] was inactive.
Consider `CC(=O)CC(=O)Nc1ccc(C)cc1C`, for which the Potency result in assay [1], in assay [5] and in assay [10] was “inactive” throughout. In addition, the call in [2], in assay [3], in assay [4], in assay [7], in [8] and in assay [11] was inactive. The outcome in [12], in assay [13], in assay [14], in [15] and in [16] was inactive.
Take `O=Cc1cc2ccccc2o1`: the Potency entry in assay [1], in [5], in assay [17], in assay [9] and in assay [10] was “inactive” each time. The result in [2], in assay [3], in [4], in assay [7], in assay [8] and in assay [11] was inactive. Besides, the call in [12], in assay [13], in assay [14], in assay [15] and in [16] was inactive.
Take `Cc1cccc(Cl)c1`: the Potency entry in assay [1], in [5], in assay [9] and in assay [10] was “inactive” each time. The compound was classed as inactive in assay [2], in assay [3], in [4], in assay [6], in assay [7] and in assay [8]. The result in [11], in assay [12], in [14], in assay [15] and in assay [16] was inactive.
For the compound `N[C@@H](Cc1ccc(O)cc1)C(=O)O`, the activation in assay [1] was 0.71% [at 6.98 µM]; in [5], 0.0879% [at 8.36 µM]; in assay [10], -2.78% [at 8.39 µM]; in [12], 8.55% [at 8.39 µM]; in [15], -0.522% [at 7.01 µM]. The figures for the activity change, negative = cytotoxicity in [2], in assay [3] and in [16] were 2.08% [at 6.97 µM], -0.852% [at 8.39 µM] and 5.12% [at 14 µM], respectively. Besides, the activity, negative = inhibition is 7.5% [at 8.39 µM] in [4] and -4.54% [at 8.39 µM] in assay [9]. The activity change, negative = inhibition in assay [17] was 1.38% [at 10.5 µM]. Also, the viability change, negative = cytotoxic was -0.95% [at 8.39 µM] in assay [7] and 3.49% [at 8.39 µM] in assay [11]. Further, the activation (H2AX phosphorylation) in [14] is 0.078% [at 14 µM].
Consider `OCCN1CCOCC1`, for which the Potency result in [1], in [5], in [9] and in assay [10] was “inactive” each time. Further, the result in [2], in [3], in [4], in [6], in assay [7] and in assay [8] was inactive. Also, the compound was called inactive in assay [11], in assay [12], in assay [13], in [14], in assay [15] and in [16].
As for `N#CCC(=O)NN`, the Potency entry in assay [1], in [5] and in [9] was “inactive” throughout. The compound was called inactive in [2], in assay [3], in assay [4], in assay [6], in [7] and in assay [8]. Also, the compound was classed as inactive in assay [11], in assay [12], in assay [13], in [14], in assay [15] and in assay [16].
Take `CCCCOC(=O)[C@H](C)O`: the Potency entry in assay [1], in assay [17] and in assay [9] was “inactive” each time. Further, the result in assay [2], in [3], in assay [4], in [6], in [7] and in [11] was inactive. For the same compound, the compound was called inactive in assay [12], in [13], in [14], in assay [15] and in assay [16].
`Cc1cc(C)c(C(=O)O)c(C)c1`: the Potency result in assay [1], in assay [5], in [17], in assay [9] and in assay [10] was “inactive” each time. Further, the result in assay [2], in assay [3], in assay [4], in [7], in [8] and in [11] was inactive. For the same compound, the compound was classed as inactive in [12], in assay [13], in assay [14], in [15] and in assay [16].
Regarding `OC[C@@H](O)C(O)[C@@H](O)CO` (some centres undefined), in assay [1], the Potency was 1.57 µM (active). Further, the result in [2], in assay [3], in assay [4], in assay [7], in assay [8] and in assay [11] was inactive. For the same compound, the compound was classed as inactive in [18], in assay [19], in [14], in assay [15] and in assay [16]. The Potency entry in [5], in assay [17], in assay [9] and in [20] was “inactive” throughout.
As to `CC1=NN(c2ccc(S(=O)(=O)O)cc2)C(=O)C1`, the Potency entry in assay [1], in assay [5], in assay [17], in [9] and in assay [10] was “inactive” each time. Also, the compound was called inactive in [2], in [3], in assay [4], in assay [7], in [8] and in assay [11]. Also, the result in assay [12], in assay [13], in [15] and in assay [16] was inactive.
